Results filed as inconclusive are left out. A number with no mark means an inactive call. Activity calls are given as the source filed them. The call rests on the fitted dose curve.
These compounds were tested against Vitamin D3 receptor (Homo sapiens) (UniProt P11473) (assay: qHTS assay for small molecule antagonists of vitamin D receptor signaling (AID 588541;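 further: receptor activated by calcitriol during compound treatment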)). Conditions: HEK293T VDR-UAS-bla, beta-lactamase ratio, antagonist mode; series mostly up to 76.7 µM; activity change, negative = inhibition: at the top concentration.
Text: NIH Chemical Genomics Center [NCGC]
U.S. Environmental Protection Agency [EPA]
National Institutes of Environmental Health Sciences [NIEHS]
National Toxicology Program [NTP]
The Vitamin D receptor (VDR) is a member of nuclear hormone receptor superfamily and it plays a critical role in calcium homeostasis and bone metabolism. It plays a role in inducing cell differentiation, inhibiting cell growth and in thrombogenicity. So, VDR that mediates these effects represents a pharmacological target in prevention and treatment of hyperproliferative malignancies, such as cancer and psoriasis, cardiovascular, immunological, inflammatory and renal diseases etc.
NCGC Assay Protocol Summary
Using a beta-lactamase reporter-gene under control of Vitamin D receptor (VDR) response element, a cell-based assay [GeneBLAzer (VDR -UAS-bla assay developed by Invitrogen] was used to measure VDR ligands signaling. GeneBLAzer VDR -UAS-bla HEK293T cells were used with assay medium containing 2% charcoal-stripped FBS. The assay was performed in clear bottom black Greiner 1536-well plates. Library compounds were measured for their ability to inhibit the reporter gene activity. Compounds were screened in a titration series in 1536-well format. The fluorescence intensity (405 nm excitation, 460/530 nm emission) was measured using an EnVision plate reader. Data was normalized relative to 1-alpha,25-Dihydroxy vitaminD3 control (50 nM, 100%) and DMSO only wells (basal, 0%). Concentration-response titration points for each compound were fitted to the Hill equation yielding concentrations of half-maximal inhibition (IC50) and maximal response (efficacy) values.
qHTS protocol for VDR beta-lactamase assay in antagonist mode
[Step] [Parameter] [Value] [Description]
1. Reagent; 5 uL; 2000 cells/well
2. Incubation; 37 C for 5 hrs
4. Controls (DMSO); 23 nL,
5. Agonist (Stimulator); 1uL; 1-alpha,25-Dihydroxy vitaminD3 at 50 nM and 3 nM final concentrations
6. Incubation; 37 C for 16 hrs
7. Detection reagent; 1 uL of CCF4-dye
8. Incubation; RT for 2 hrs
9. Detection; Fluorescence; Envision plate reader
On the % scale 0 is the no-effect control and ±100 the full control effect.

Chain of Vitamin D3 receptor (Homo sapiens) (P11473 whole entry, looked up): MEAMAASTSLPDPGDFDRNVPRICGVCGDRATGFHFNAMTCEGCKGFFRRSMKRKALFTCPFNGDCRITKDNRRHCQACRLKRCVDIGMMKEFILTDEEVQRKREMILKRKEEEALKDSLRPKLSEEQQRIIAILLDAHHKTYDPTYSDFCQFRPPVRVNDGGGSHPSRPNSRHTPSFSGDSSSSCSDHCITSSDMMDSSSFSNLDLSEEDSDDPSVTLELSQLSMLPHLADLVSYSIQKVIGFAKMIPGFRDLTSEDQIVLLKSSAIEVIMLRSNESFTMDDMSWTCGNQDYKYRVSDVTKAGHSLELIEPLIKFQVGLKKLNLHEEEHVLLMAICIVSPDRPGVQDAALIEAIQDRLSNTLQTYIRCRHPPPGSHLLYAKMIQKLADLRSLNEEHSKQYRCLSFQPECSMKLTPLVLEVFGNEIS

| SMILES | activity change, negative = inhibition | Potency |
| --- | --- | --- |
| CC(C)OC(=O)c1ccccc1C(=O)OC(C)C | 10.3% |  |
| Nc1cc(Cl)nc(C(=O)O)c1Cl | 9.06% |  |
| C=C(C)C(=O)OCCN(C)C | 5.15% |  |
| CCCC[O][Al]([O]CCCC)[O]CCCC | 1.56% |  |
| CCCCCCCCCCCCCCN | 0.233% |  |
| CO[Si](OC)(OC)c1ccccc1 | -4.79% |  |
| CCOC(=O)[C@H](C)Oc1ccc(Oc2nc3ccc(Cl)cc3o2)cc1 | -9.75% |  |
| CC1(C)[C@@H](C=C(Cl)Cl)[C@@H]1C(=O)OCc1cccc(Oc2ccccc2)c1 | 1.61% |  |
| c1cc(-c2ccncc2)ccn1 | -1.96% |  |
| COC(=O)c1ccc(I)cc1S(=O)(=O)NC(=O)Nc1nc(C)nc(OC)n1 | 1.6% |  |
| Nc1ccc(N)c2c1C(=O)c1c(N)ccc(N)c1C2=O | 6.35% |  |
| CCCCC(CC)C(=O)OCCOCCOCCOC(=O)C(CC)CCCC (stereo not given) | 7.14% |  |
| CC1=CC2C3CC(C=C3C)C2C1 (stereo not given) | 0.5% |  |
| O=C(O)C1(C(=O)Nc2ccc(Cl)cc2Cl)CC1 | -3.4% |  |
| CC(=O)N(CCN(C(C)=O)C(C)=O)C(C)=O | 4.75% |  |
| O=C(c1ccc(Cl)cc1)c1ccc(Cl)cc1 | 2.08% |  |
| BrC1CCC(Br)C(Br)CCC(Br)C(Br)CCC1Br (stereo not given) | 5.93% |  |
| CC(C)(C)c1n[nH]c(=O)n(N)c1=O | -0.021% |  |
| CCCCCCCCCCCC[N+](C)(C)[O-] | 2.46% |  |
| OC1CCC(C2CCCCC2)CC1 (stereo not given) | 2.26% |  |

| SMILES | activity change, negative = inhibition | Potency |
| --- | --- | --- |
| CC(C)Nc1nc(N)nc(Cl)n1 |  | inactive |
| O=c1oc(=O)c2cc3c(=O)oc(=O)c3cc12 | -2.01% |  |
| O=C(OCC1CCC2OC2C1)C1CCC2OC2C1 (stereo not given) | -1.44% |  |
| CCCCCCCCCCCCCCC | 3.99% |  |
| CC1(C)C(=O)NC(=O)N1CO | 3.34% |  |
| C=C(C)C(=O)OCCCCCCCCCCCCCCCC | -0.709% |  |
| CC1COCc2cc3c(cc21)C(C)(C)C(C)C3(C)C (stereo not given) | 10.5% |  |
| CCCCCCCCCCCCCC(=O)OC | 5.62% |  |
| C[Si](Cl)(Cl)[Si](C)(Cl)Cl | 9.02% |  |
| COC(=O)C1CCC(C(=O)OC)CC1 (stereo not given) | 6.54% |  |
| COC(=O)c1cccc(C(=O)OC)c1 | 7.72% |  |
| CCCCCCCCCCCCCCO | 0.545% |  |
| CCOC(=O)CCCCCCCCC(=O)OCC | 4.84% |  |
| Cc1ccc(N=Nc2c(O)ccc3ccccc23)c([N+](=O)[O-])c1 | 4.4% |  |
| CCC(=O)C1C(=O)CC(C(=O)O)CC1=O (stereo not given) | -6.18% |  |
| CC(C)(C)C1CCC(O)CC1 (stereo not given) | -4.9% |  |
| CCCC/C=C\CCCCCCCCO | 4.75% |  |
| CC/C=C\CCOC(=O)c1ccccc1O | 2.86% |  |
| c1ccc2cc3ccccc3cc2c1 | 3.27% |  |
| O=C(Nc1ccccc1)c1cc(Cl)ccc1O | -4.88% |  |

— PubChem BioAssay (NCATS)
